Among the data in ChEMBL document CHEMBL1961873, “Compounds: GSK PKIS; Assays: Nanosyn kinase panel” (2012) are inhibition values, retold here.

Assay [1] has as its target Sphingosine kinase 1 (Homo sapiens) (UniProt Q9NYA1). Conditions: at 1 µM.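 Also: mean SPHK1 inhibition value reported from the GSK PKIS kinase panel screen.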
In assay [2] the target is T1, Sphingosine kinase 2 (Homo sapiens) (UniProt Q9NRA0).
T1 sequence (whole entry): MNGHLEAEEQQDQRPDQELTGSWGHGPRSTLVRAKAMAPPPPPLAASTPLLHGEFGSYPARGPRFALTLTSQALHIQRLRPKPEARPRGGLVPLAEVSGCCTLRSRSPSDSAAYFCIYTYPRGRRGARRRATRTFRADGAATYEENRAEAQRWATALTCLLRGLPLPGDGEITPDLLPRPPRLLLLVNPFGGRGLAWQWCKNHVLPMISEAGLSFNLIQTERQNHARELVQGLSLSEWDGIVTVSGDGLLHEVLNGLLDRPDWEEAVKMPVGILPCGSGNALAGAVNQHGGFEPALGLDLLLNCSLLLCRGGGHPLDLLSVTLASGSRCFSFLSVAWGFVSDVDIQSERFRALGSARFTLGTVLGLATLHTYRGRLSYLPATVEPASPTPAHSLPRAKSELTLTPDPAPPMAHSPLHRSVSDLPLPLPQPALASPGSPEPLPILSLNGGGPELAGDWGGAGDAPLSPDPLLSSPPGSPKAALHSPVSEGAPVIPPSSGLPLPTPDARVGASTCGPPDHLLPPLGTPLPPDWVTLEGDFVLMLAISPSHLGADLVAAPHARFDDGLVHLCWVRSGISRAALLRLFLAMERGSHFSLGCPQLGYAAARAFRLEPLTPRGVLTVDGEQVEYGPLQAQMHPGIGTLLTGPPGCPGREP
Conditions: at 0.1 µM.

The target in assay [3] is T1, Sphingosine kinase 2 (Homo sapiens). Conditions: at 1 µM.
The target of assay [4] is Casein kinase II subunit alpha (Homo sapiens) (UniProt P68400). Conditions: at 0.1 µM.
Sequence of Casein kinase II subunit alpha (Homo sapiens) (P68400 whole entry, looked up): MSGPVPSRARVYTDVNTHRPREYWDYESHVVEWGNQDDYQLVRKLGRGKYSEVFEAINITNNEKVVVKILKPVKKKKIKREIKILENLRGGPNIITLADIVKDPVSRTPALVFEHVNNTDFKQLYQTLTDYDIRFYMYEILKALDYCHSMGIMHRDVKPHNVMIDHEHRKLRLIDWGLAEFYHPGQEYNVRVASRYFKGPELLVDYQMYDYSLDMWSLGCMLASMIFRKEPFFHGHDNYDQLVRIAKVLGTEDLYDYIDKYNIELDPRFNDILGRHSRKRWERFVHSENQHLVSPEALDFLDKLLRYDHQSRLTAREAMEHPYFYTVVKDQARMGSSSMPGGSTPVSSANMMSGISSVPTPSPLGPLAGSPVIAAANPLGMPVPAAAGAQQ
Assay [5] shares this target. The settings on record: at 1 µM.
Assay [6] concerns the target T2, Inhibitor of nuclear factor kappa-B kinase subunit alpha (Homo sapiens) (UniProt O15111).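 Also: mean percent inhibition from GSK PKIS profiling.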
T2 sequence (whole entry): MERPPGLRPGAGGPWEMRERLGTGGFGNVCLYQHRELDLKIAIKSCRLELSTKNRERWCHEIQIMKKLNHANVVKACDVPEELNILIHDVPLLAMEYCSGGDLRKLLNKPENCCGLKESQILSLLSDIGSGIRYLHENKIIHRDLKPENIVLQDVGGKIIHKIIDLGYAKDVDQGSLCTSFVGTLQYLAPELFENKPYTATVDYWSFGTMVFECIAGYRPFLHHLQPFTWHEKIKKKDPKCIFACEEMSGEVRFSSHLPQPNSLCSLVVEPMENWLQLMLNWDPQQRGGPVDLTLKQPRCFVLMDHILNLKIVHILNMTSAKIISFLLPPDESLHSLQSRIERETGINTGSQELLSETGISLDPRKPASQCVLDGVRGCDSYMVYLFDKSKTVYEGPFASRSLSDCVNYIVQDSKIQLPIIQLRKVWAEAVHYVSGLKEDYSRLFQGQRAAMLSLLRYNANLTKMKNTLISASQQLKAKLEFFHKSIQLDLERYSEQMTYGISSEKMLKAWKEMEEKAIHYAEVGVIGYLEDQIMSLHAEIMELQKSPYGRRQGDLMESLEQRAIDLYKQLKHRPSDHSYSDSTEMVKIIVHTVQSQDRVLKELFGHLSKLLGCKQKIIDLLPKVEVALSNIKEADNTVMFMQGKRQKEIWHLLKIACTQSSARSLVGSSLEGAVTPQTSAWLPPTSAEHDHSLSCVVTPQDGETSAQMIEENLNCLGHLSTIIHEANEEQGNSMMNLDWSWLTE
The settings on record: at 0.1 µM.

Assay [7] concerns the target T3, Inhibitor of nuclear factor kappa-B kinase subunit beta (Homo sapiens) (UniProt O14920).
T3 sequence (whole entry): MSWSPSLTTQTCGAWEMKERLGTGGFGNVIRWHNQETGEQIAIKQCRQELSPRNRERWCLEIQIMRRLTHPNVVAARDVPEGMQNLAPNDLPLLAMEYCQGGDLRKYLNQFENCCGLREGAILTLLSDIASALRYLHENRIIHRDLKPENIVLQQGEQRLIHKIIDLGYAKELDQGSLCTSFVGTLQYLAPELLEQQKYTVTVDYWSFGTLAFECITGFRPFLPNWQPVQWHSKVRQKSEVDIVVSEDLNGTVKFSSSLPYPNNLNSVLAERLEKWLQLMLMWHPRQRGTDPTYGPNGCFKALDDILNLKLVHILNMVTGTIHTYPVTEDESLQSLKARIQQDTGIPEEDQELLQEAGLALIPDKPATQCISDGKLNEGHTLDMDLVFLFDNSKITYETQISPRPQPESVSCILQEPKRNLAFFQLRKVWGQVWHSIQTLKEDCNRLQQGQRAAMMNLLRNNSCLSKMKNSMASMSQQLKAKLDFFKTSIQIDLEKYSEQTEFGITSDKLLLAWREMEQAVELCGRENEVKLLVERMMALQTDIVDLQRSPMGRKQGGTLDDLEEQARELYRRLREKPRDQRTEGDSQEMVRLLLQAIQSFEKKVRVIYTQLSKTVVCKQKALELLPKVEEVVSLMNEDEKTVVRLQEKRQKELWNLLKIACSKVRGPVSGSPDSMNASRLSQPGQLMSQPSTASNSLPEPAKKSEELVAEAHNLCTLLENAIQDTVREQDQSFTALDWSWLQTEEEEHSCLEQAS
The settings on record: at 0.1 µM.

In assay [8] the target is T3, Inhibitor of nuclear factor kappa-B kinase subunit beta (Homo sapiens). Conditions: at 1 µM.
For assay [9], the target named is T4, Inhibitor of nuclear factor kappa-B kinase subunit epsilon (Homo sapiens) (UniProt Q14164).
T4 sequence (whole entry): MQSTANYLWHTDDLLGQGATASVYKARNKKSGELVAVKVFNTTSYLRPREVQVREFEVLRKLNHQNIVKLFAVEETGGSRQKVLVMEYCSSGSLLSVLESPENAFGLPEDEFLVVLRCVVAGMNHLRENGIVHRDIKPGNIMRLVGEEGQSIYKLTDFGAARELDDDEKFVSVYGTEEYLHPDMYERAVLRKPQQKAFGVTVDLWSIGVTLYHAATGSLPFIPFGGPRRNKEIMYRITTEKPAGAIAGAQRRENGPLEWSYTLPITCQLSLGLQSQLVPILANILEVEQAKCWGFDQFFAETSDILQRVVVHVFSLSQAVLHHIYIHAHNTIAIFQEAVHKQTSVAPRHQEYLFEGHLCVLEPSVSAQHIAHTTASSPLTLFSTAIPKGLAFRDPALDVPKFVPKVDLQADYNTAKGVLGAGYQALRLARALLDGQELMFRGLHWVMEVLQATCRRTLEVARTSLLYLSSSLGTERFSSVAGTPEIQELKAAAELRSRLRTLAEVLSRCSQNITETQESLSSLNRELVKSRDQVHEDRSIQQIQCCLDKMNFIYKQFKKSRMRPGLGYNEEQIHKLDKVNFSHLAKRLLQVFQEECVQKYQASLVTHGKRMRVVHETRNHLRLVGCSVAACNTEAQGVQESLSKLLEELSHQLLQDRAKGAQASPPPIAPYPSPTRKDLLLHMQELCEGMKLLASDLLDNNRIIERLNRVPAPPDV
Conditions: at 0.1 µM.

Assay [10] deals with T4, Inhibitor of nuclear factor kappa-B kinase subunit epsilon (Homo sapiens). The settings on record: at 1 µM.
Assay [11] deals with T5, Serine/threonine-protein kinase Nek1 (Homo sapiens) (UniProt Q96PY6).
T5 sequence (whole entry): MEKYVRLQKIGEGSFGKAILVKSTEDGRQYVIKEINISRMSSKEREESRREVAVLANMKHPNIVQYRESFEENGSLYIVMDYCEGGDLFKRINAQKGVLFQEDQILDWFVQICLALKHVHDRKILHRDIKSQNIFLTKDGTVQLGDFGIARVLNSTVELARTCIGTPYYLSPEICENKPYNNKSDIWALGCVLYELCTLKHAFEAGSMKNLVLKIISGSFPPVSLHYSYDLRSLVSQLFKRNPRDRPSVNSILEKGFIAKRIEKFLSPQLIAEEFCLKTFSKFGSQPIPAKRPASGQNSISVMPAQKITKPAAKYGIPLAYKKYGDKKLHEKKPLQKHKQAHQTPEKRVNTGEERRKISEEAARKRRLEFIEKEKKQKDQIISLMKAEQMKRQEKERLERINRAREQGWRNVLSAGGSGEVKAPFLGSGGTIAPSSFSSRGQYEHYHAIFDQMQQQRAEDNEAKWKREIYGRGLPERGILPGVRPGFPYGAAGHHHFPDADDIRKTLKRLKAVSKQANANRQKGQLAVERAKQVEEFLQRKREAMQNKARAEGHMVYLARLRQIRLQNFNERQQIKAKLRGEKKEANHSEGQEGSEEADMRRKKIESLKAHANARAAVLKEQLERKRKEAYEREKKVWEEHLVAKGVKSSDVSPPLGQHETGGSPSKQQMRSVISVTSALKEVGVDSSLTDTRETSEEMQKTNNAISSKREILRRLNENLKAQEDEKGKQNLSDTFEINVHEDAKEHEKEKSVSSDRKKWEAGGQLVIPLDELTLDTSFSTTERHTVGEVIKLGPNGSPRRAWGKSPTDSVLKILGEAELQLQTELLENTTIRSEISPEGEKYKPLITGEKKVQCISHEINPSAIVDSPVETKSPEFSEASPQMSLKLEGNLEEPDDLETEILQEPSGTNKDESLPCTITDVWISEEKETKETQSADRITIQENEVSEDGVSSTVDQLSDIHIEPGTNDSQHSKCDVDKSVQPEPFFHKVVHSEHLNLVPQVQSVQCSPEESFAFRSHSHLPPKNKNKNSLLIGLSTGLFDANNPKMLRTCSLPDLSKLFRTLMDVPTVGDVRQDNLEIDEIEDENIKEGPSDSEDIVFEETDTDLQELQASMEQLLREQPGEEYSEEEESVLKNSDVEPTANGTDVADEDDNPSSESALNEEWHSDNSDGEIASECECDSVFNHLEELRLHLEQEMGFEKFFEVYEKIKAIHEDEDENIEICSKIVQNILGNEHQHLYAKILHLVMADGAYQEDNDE
Conditions: at 0.1 µM.

For assay [12], the target named is T5, Serine/threonine-protein kinase Nek1 (Homo sapiens). The settings on record: at 1 µM.
The target in assay [13] is T6, Serine/threonine-protein kinase Nek2 (Homo sapiens) (UniProt P51955).
T6 sequence (whole entry): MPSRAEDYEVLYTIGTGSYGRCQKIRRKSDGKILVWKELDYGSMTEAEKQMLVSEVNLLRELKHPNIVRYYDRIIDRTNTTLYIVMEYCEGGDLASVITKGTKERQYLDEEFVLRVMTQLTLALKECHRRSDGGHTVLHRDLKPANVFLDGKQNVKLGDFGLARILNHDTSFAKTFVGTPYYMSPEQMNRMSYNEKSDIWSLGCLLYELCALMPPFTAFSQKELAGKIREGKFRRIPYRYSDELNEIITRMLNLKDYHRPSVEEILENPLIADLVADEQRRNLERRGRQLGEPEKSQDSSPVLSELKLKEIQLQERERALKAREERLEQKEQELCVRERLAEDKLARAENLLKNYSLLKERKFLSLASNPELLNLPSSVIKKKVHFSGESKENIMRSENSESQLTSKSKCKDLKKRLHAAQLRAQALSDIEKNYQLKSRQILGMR
The settings on record: at 0.1 µM.

Assay [14] has as its target T6, Serine/threonine-protein kinase Nek2 (Homo sapiens). Conditions: at 1 µM.
Assay [15] deals with Serine/threonine-protein kinase Nek6 (Homo sapiens) (UniProt Q9HC98). Conditions: at 0.1 µM.
Sequence of Serine/threonine-protein kinase Nek6 (Homo sapiens) (Q9HC98 whole entry): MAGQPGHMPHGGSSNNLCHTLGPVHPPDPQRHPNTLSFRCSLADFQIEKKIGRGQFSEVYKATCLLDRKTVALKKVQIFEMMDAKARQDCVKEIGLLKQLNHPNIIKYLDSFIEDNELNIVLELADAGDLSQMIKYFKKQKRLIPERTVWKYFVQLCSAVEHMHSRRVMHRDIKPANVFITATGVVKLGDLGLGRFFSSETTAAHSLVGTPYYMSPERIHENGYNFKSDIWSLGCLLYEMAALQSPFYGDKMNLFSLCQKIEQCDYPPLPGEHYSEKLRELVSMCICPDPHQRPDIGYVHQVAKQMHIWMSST
Assay [16] has the same target. Conditions: at 1 µM.
Assay [17] has as its target Serine/threonine-protein kinase Nek7 (Homo sapiens) (UniProt Q8TDX7). Conditions: at 0.1 µM.
Assay [18] shares this target. The settings on record: at 1 µM.
Assay [19] concerns the target T7, Serine/threonine-protein kinase Nek9 (Homo sapiens) (UniProt Q8TD19).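 Also: reported value is the mean percent inhibition of NEK9.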
T7 sequence (whole entry): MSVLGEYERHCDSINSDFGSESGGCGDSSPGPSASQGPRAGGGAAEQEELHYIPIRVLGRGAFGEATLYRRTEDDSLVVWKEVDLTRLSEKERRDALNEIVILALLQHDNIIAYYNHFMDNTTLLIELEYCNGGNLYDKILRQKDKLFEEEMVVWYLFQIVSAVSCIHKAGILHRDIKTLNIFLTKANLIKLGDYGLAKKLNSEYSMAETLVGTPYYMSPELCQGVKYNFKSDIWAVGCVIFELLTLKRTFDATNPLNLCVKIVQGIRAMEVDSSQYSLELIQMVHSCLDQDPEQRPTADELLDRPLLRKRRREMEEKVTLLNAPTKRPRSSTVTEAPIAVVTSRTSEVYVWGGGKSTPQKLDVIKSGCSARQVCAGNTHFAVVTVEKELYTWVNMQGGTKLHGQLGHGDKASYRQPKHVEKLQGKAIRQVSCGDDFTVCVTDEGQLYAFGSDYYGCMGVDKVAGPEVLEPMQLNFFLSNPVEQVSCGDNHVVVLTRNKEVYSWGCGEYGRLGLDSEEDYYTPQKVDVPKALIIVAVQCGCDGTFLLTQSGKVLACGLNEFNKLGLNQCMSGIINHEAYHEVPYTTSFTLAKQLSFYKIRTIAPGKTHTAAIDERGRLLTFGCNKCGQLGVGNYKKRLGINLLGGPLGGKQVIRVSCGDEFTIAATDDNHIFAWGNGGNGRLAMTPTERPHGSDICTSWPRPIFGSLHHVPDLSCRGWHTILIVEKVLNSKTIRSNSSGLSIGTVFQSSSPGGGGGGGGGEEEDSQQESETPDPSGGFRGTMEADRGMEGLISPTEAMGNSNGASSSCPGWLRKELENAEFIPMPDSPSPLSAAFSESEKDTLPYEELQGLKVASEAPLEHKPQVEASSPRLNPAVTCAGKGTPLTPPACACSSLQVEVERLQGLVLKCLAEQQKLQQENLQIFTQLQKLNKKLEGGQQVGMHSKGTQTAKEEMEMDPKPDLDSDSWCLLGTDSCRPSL
Conditions: at 0.1 µM.

Sequence of Serine/threonine-protein kinase Nek7 (Homo sapiens) (Q8TDX7 whole entry, looked up): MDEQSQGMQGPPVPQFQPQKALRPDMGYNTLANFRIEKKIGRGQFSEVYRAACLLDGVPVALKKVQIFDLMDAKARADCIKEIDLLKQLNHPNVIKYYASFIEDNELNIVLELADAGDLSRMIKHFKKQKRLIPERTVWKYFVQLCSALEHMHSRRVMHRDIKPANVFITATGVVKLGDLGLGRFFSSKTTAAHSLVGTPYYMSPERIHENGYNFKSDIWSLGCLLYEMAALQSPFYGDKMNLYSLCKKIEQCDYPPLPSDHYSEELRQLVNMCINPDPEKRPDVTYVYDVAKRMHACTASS
Sequence of Sphingosine kinase 1 (Homo sapiens) (Q9NYA1 whole entry): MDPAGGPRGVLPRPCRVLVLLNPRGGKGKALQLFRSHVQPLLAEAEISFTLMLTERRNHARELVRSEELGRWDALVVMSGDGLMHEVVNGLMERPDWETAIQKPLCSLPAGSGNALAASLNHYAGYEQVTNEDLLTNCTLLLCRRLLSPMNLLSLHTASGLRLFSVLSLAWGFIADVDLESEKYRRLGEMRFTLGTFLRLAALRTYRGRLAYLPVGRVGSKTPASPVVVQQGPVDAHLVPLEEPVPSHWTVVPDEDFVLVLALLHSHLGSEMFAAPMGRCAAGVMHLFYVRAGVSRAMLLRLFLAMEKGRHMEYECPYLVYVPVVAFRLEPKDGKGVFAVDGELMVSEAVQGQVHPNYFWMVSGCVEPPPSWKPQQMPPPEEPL

For the molecule `CN(c1ccc(NC(=O)Nc2c(Cl)cccc2Cl)cc1)c1ccnc(Nc2cccc(CS(C)(=O)=O)c2)n1`, the inhibition in assay [1] is -2.39%; in assay [2] it was 0.77%; in assay [3], -0.82%; in [4], 2.18%; in assay [5] it was 6.66%; in assay [6], -7.42%. Moreover, the inhibition in assay [7] was found to be 3.11%; in assay [8], 2.65%; in [9] it was 6.91%; in assay [10], 8.6%; in [11] it was 1.38%; in assay [12], 1.93%. Moreover, the inhibition in assay [13] was 0.12%; in [14] it was 1.07%; in assay [15], 0.64%; in assay [16], 1.86%; in assay [17], 1.01%; in assay [18], 1.59%. In assay [19], the inhibition is -4.22%.
